The panel holds about 83,000 compounds, 20% with a hit somewhere; the sample as a whole holds those more often.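 Activity criterion: percent growth below 10, measured after cells in 96-well plates were exposed to a single compound concentration for 48 hours.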 Values without a mark were called inactive. Calls of active or inactive are those of the source.

Some test systems named below: T-47D breast; BT-549 breast; MDA-MB-435 melanoma; SW-620 colon; MCF7 breast; HCT-116 colon; HCC-2998 colon; KM12 colon.
What all share (assay): NCI-60 one-dose screen, 48 h (100 = growth as untreated, 0 = no growth, -100 = all killed)
What all share (conditions): 10 µM unless noted

On to `NS(=O)(=O)c1ccc(-n2ncc3c(SCc4ccccc4)ncnc32)cc1`, for which the growth in the assay with T-47D breast was 91.6%; in the assay with BT-549 breast it was 91.6%; in the assay on MDA-MB-435 melanoma it was 106%; in the assay on SW-620 colon it was 95.5%; with MCF7 breast, 98.7%; in the assay with HCT-116 colon, 82.7%. In addition, the growth with HCC-2998 colon was 127%; in the assay on KM12 colon, 94.1%.

As to `CCSc1nc(-c2cccs2)n2nc(-c3ccco3)cc2n1`, the growth with T-47D breast was 43.1%; in the assay with BT-549 breast it was 113%; in the assay on MDA-MB-435 melanoma, 111%; in the assay with SW-620 colon, 102%; in the assay on MCF7 breast, 32.9%; in the assay with HCT-116 colon, 94.8%. Moreover, the growth was 105% in the assay on HCC-2998 colon and 82.5% with KM12 colon.

On to `CCCCCCCCCCN1CCC(N2CCCCC2)CC1`, for which the growth with T-47D breast was -55.9% (active); with BT-549 breast it was 37.5%; in the assay with MDA-MB-435 melanoma, -25% (active); in the assay on SW-620 colon, -56.9% (active); in the assay with MCF7 breast, -60.8% (active); in the assay with HCT-116 colon, -65.2% (active). For the same molecule, the growth is 14.8% with HCC-2998 colon and -6.35% (active) with KM12 colon.

In the case of `C#C[C@]1(O)CCC2C3CCc4cc(O)ccc4C3CC[C@@]21C` (stereo partly drawn), the growth is 50.3% in the assay with T-47D breast; 36.8% in the assay on BT-549 breast; -5.44% (active) in the assay with MDA-MB-435 melanoma; 21.2% in the assay with SW-620 colon; 34.1% with MCF7 breast; 19% in the assay with HCT-116 colon. The growth is 61% in the assay on HCC-2998 colon and 21.9% in the assay with KM12 colon.

With `COc1ccc2[nH]c(=O)c(CNc3ccc(Nc4nccc(-c5ccc(Cl)cc5)n4)cc3)cc2c1`, the growth with T-47D breast was 65.9%; in the assay with BT-549 breast, 104%; with MDA-MB-435 melanoma, 104%; with SW-620 colon, 105%; in the assay with MCF7 breast, 71.8%; in the assay on HCT-116 colon it was 91.1%. The figures for the growth with HCC-2998 colon and with KM12 colon were 106% and 85.4%, respectively.

On to `Cc1cc(=O)[nH]c(/C(=N/Nc2ccccc2)C(=O)c2ccc(Cl)cc2)n1`, for which the growth in the assay with T-47D breast is 77%; in the assay with BT-549 breast, 97.4%; with MDA-MB-435 melanoma, 108%; in the assay with SW-620 colon it was 94.6%; in the assay with MCF7 breast it was 90.1%; in the assay on HCT-116 colon, 86.9%. Moreover, the results for the growth with HCC-2998 colon and in the assay on KM12 colon were 109% and 102%, respectively.

For the molecule `O=C(Nc1ccc(Cl)cc1)Nc1ccccc1CNc1nc(Nc2ccc(OCCN3CCCC3)cc2)ncc1Cl`, the growth in the assay on T-47D breast was 105%; with BT-549 breast, 77.6%; in the assay on MDA-MB-435 melanoma, -28.9% (active); in the assay on SW-620 colon it was -14.9% (active); with MCF7 breast, -10.5% (active); with HCT-116 colon it was -28.7% (active). Moreover, the figures for the growth with HCC-2998 colon and with KM12 colon were -21.1% (active) and 11.3%, respectively.

In the case of `C[C@H](C(=O)N[C@@H](Cc1ccc(-c2ccccc2)cc1)C(=O)NC1CC(C)(C)NC(C)(C)C1)c1ccc(-c2ccccc2)c(F)c1`, the growth was -37.2% (active) with T-47D breast; -19.8% (active) in the assay on BT-549 breast; -90.1% (active) in the assay with MDA-MB-435 melanoma; -78.2% (active) in the assay with SW-620 colon; -50.9% (active) with MCF7 breast; -85.8% (active) in the assay with HCT-116 colon. Moreover, the growth in the assay with HCC-2998 colon was -83% (active); in the assay on KM12 colon, -80% (active).

Turning to `O=C(CNC(=O)c1cccc2ccccc12)Nc1ccccc1Cc1ccccc1`, the growth with T-47D breast was 37.7% [5 µM]; in the assay on BT-549 breast, 40.3% [5 µM]; with MDA-MB-435 melanoma, -8.01% [5 µM] (active); in the assay on SW-620 colon, 25.5% [5 µM]; in the assay on MCF7 breast, 23.5% [5 µM]; with HCT-116 colon, 14.6% [5 µM]. Moreover, the growth in the assay on HCC-2998 colon was 87.1% [5 µM]; in the assay with KM12 colon it was 36% [5 µM].

Regarding `COc1ccc(C(=O)/C=C/c2cccc(Nc3ccnc4cc(Cl)ccc34)c2)cc1`, the growth was 15.7% with T-47D breast; 20.6% in the assay with BT-549 breast; 28.1% with MDA-MB-435 melanoma; 19% in the assay on SW-620 colon; 23.4% in the assay with MCF7 breast; 9.57% (active) in the assay on HCT-116 colon. The growth with HCC-2998 colon was 68.8%; with KM12 colon it was 53%.

For the molecule `CCN(CC)CCCCCCCNc1c2ccc(Cl)cc2nc2ccc(OC)cc12`, the growth is -42.3% (active) in the assay on T-47D breast; -20.9% (active) in the assay on BT-549 breast; -78.9% (active) in the assay on MDA-MB-435 melanoma; -52.9% (active) in the assay on SW-620 colon; -32.4% (active) with MCF7 breast; -49.6% (active) in the assay with HCT-116 colon. The figures for the growth in the assay with HCC-2998 colon and in the assay on KM12 colon were -78.9% (active) and -37.2% (active), respectively.

With `COC(=O)c1c(NC(=O)CSc2nnnn2-c2ccc(OC)cc2)sc(C)c1C`, the growth in the assay on T-47D breast is 92.5%; in the assay on BT-549 breast, 99.6%; with MDA-MB-435 melanoma it was 109%; in the assay with SW-620 colon it was 96.2%; with MCF7 breast, 85.8%; with HCT-116 colon it was 92.1%. Also, the growth in the assay with HCC-2998 colon is 87.6%; with KM12 colon, 98.7%.

As to `Clc1ccc(C2=NN(c3ccc(Cl)cc3)C(c3cccc(Nc4ccnc5cc(Cl)ccc45)c3)C2)cc1` (stereo not drawn), the growth in the assay on T-47D breast was 79.8%; with BT-549 breast, 68.4%; with MDA-MB-435 melanoma, 99.2%; in the assay on SW-620 colon it was 90%; in the assay with MCF7 breast, 81.9%; with HCT-116 colon, 55%. Also, the growth in the assay with HCC-2998 colon was 94%; in the assay with KM12 colon, 85.2%.

As for `CN1CCC[C@@H]1CCO[C@](C)(c1ccccc1)c1ccc(Cl)cc1`, the growth in the assay with T-47D breast is 56.1%; in the assay with BT-549 breast, 69.1%; in the assay on MDA-MB-435 melanoma, 49.8%; in the assay with SW-620 colon, 80%; with MCF7 breast it was 63.3%; with HCT-116 colon, 47.9%. Besides, the growth in the assay with HCC-2998 colon is 61.8%; with KM12 colon it was 88%.

Take `CCOC(=O)Nc1ccc2c3c(cccc13)-c1ccccc1-2`: the growth in the assay on T-47D breast was 58.7%; in the assay with BT-549 breast, 26.1%; in the assay with MDA-MB-435 melanoma, -9.66% (active); with SW-620 colon, 14.9%; with MCF7 breast, 15.8%; with HCT-116 colon, 16.6%. The growth was 41.2% in the assay with HCC-2998 colon and 18.3% in the assay with KM12 colon.

Consider `Cc1ccc(/C=C/C(=O)c2ccc(F)cc2)s1`, for which the growth is 62.9% in the assay on T-47D breast; 76.7% in the assay with BT-549 breast; 52.1% in the assay on MDA-MB-435 melanoma; 30.4% in the assay with SW-620 colon; 35.9% in the assay with MCF7 breast; 25.8% with HCT-116 colon. Besides, the growth with HCC-2998 colon was 88%; with KM12 colon, 67.3%.

The values are drawn from PubChem BioAssay (NCI).
